Screening data deposited in PubChem BioAssay by ICCB-Longwood Screening Facility, Harvard Medical School.
Sa growth 42C: inhibitors of Staphylococcus aureus growth at 42 °C; S. aureus RN4220 growth, OD600, 20 h; hits give low values; relative growth, % (no concentration beside the values); 170,000 compounds, 0.53% hits; AID 720641;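 active = relative growth at most 50% at the other temperature and 20+ points below 30 °C, or under 10% at both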
S aureus helic: blocks Staphylococcus aureus DNA helicase; inhibition, % (no concentration beside the values); 120,000 compounds, 0.05% hits; purified S. aureus helicase, fluorescence unwinding assay; in the data active = inhibition above about 25%, passing the limit was not always enough;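 also: 0% = mean of negative control wells and 100% = mean of positive control wells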
Starred values were filed as active, the others as inactive; . = not tested or not shown. In the library only some 0.52% were active in any assay of this set; here they are far more common.

SMILES | Sa growth 42C | S aureus helic
COC(=O)c1cn(NC(=O)CSc2ccncc2)c(=O)c2ccccc12 | 106 | 6
CN1CCN(Cc2cn[nH]c2-c2ccccc2)CC1 | 98 | -19
CCOC(=O)c1cccc2c1-c1ccccc1C2=O | 82 | .
O=C(Nc1cccc(C(F)(F)F)c1)Nc1ccc2snnc2c1 | 9.9* | .
O=C1C(Nc2cccc(O)c2)=C(n2nnc3ccccc32)C(=O)c2ccccc21 | 0.6* | 15
O=S(=O)(c1cc(Cl)ccc1Cl)N1CCCCC1 | 109 | .
Cc1ccc(Cc2cn3cc(-c4ccc(F)cc4)nc3s2)cc1 | 96 | .
Cc1nc2c(C(=O)NCCc3ccc(Cl)cc3)c[nH]n2c(=O)c1Cc1ccc(Cl)cc1 | 1.2* | .
CN(C)CC1COc2ccccc2C1=O (stereo not given) | -0.4* | .
O=C(Nc1cccnc1)c1ccc(OCC2CCCO2)cc1 (stereo not given) | 95 | -6
N#CCOc1nc(OCC#N)nc(OCC#N)n1 | 28* | -9
CC(C)C(C)(C#N)NC(=O)CSc1nnc2ccccn12 (stereo not given) | 88 | -2
CC1(C)CC2(CCO1)NNC(=S)NN2 | 104 | 8
COc1ccc(/C=N/N=C(N)N)cc1OC | 103 | 35
NC1CCN(c2c(F)cc3c(=O)c(C(=O)O)cn(C4CC4)c3c2Cl)C1 (stereo not given) | -0.9* | .
Cc1conc1NC(c1cccs1)c1ccc2cccnc2c1O (stereo not given) | 3.1* | 11
COc1ccc(CCN(C)C/C=C/c2ccc(N(C)C)cc2)cc1OC | 102 | 10
Cc1cc(Cl)ccc1OCC(=O)NC1(C#N)CCCCC1 | 70 | -4
Cc1ccccc1Cn1nnc2c(=O)[nH]c(C3CCN(C(=O)c4ccccc4)CC3)nc21 | 3.5* | .
CCC(Sc1nnnn1-c1ccccc1)C(=O)Nc1ccc(S(N)(=O)=O)cc1 (stereo not given) | 75 | -7
CC(=O)O[C@H]1C[C@@]2(C)[C@@H](C[C@@H](O)C3[C@]2(C)CC[C@H]2[C@H](C)[C@H](O)CC[C@]32C)/C1=C(/CCC=C(C)C)C(=O)O (stereo not given in full) | 0.6* | .
CO[C@H]1/C=C/O[C@@]2(C)Oc3c(C)c(O)c4c(O)c(c(C=NN5CCN(C)CC5)c(O)c4c3C2=O)NC(=O)/C(C)=C\C=C\C(C)[C@H](O)[C@@H](C)[C@@H](O)[C@@H](C)[C@@H](OC(C)=O)[C@@H]1C (stereo not given in full) | 1.3* | .
CC(C)c1ccc(NC(=O)CSc2ncn[nH]2)cc1 | 94 | -7
O=C(Oc1coc(CSc2nnc(NC(=O)C3CC3)s2)cc1=O)c1cccs1 | 104 | 9
Cc1noc(C)c1CSc1nc2ccccc2c(=O)n1CC1CCCO1 (stereo not given) | 93 | -11
SMILES | Sa growth 42C | S aureus helic
CC(=O)Nc1ccc(C(=O)CSc2nc3ccccc3n2C)cc1 | 96 | 9
CC(C)(C)c1ccc(Cn2c(=N)n(CC(=O)c3ccco3)c3ccccc32)cc1 | -0.6* | -42
O=C(COC(=O)C1=NN(c2ccccc2)C(=O)CC1)NC1CCCC1 | 106 | -9
COCCN1COc2c(cc(Cl)c3cccnc23)C1 | 0.9* | 12
N#C/C(=C/c1ccco1)c1ccc(Br)cc1 | 22* | -4
Clc1ccc2sc(N3CCCC3)nc2c1 | 85 | .
O=C(O)CC1(CC(=O)Nc2ccc(OC(F)(F)F)cc2)CCCC1 | 94 | .
Cc1ccc(Cc2c(C)nc3c(-c4ccccc4)c(C)[nH]n3c2=O)cc1 | 108 | .
N#Cc1ccccc1COC(=O)c1ccc2c(=O)n3c(nc2c1)CCCCC3 | 82 | -3
Cc1cc2nc3ccc(=[N+](C)C)cc-3sc2cc1N | 209 | 132*
CC(C)C(=O)/C(C#N)=N/Nc1ccc(F)cc1 | 8.0* | -13
CCOC(=O)c1c(C)[nH]c(/C=N/NC(=S)NCc2ccco2)c1Cc1cccc(Cl)c1 | 95 | 30
O=C(C=C1SCCS1)c1cccs1 | 99 | .
CC1=CC(=O)c2ccccc2C1=O | 17 | .
O=C(CSc1ccc(Cl)cc1)c1ccc[nH]1 | 113 | 11
CC(C)CNS(=O)(=O)c1ccc(NC(=O)c2cccnc2)cc1 | 101 | -8
CC1=C/C(=N/NC(=O)Cn2cnc3ccccc32)CC(C)(C)C1 | 81 | -3
COC(=O)c1ccccc1NC(=S)N(Cc1ccco1)Cc1cc2cc(C)ccc2[nH]c1=O | 83 | 5
Cc1n[nH]c(C)c1CCCCCOc1ccccc1 | 0.0* | 13
Cn1nc(C(=O)N2CCCN(Cc3ccccc3Cl)C2)c2c1-c1ccccc1OC2 | 100 | 11
Cc1ccc(OCC(O)CN2C(C)CCCC2C)c(C)c1 (stereo not given) | 107 | 13
C=C(C)C1Cc2cc(/C=C/C(=O)O)c(O)cc2O1 (stereo not given) | 0.5* | 9
O=C(c1ccccc1)N1CCCC(c2nc3c(nnn3Cc3ccc(F)cc3F)c(=O)[nH]2)C1 (stereo not given) | 91 | .
COC(=O)Nc1ccccc1 | 112 | -13
